PubChem BioAssay
Calls of active or inactive are those of the source.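 The calls were made as follows, unless noted: active = inhibition above 20% together with a positive visual image hit; inconclusive = visual image hit but inhibition not above 20%; inactive = no visual image hit.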

How the values were obtained:
[1] = inhibitors of TNFa-induced NFkB p65 translocation, primary screen, imaging, HUVEC, MLSMR starter and 10KST1 sets (AID 438); details: HUVEC TNFa-induced p65 nuclear translocation; cell count: measured here: nuclei count (cytotoxicity indicator), at 2.08 µM; inhibition: at 2 µM, stronger effect = higher value, 0% TNFa-plus-vehicle, 100% no-TNFa wells;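 also: compound added about 3h40 before a 20 min TNFalpha stimulation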;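 as to inhibition: signal is the nuclear over cytoplasmic p65 intensity ratio per well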
[2] = inhibitors of mutant huntingtin aggregation, primary screen, imaging, exon1htt(103Q)mCFP cells, high-content imaging (AID 483;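 active = visual image review flags a hit and inhibition of aggregation exceeds 20%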;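 also: compound exposure lasted 3 days before fixation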;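 as to nuclei count: percent of the per-plate median nuclei count of sample wells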); details: exon1htt(103Q)mCFP cell line, aggregate imaging, at 2 µM; inhibition of aggregation: stronger effect = higher value; nuclei count: measured here: cell count, toxicity
[3] = inhibitors of E-selectin induction by TNFa, primary screen, imaging, HUVEC, immunofluorescence, MLSMR starter and 10KST1 sets (AID 487;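 active = visually confirmed hit in the image check and inhibition above 20%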;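 as to inhibition: signal is fraction of cell area covered by stained E-selectin grains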;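 as to nuclei count: 100% = median nuclei count of all wells on the same plate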); details: HUVEC TNFalpha-induced E-selectin immunofluorescence imaging, at 2 µM; inhibition: stronger effect = higher value; nuclei count: measured here: cell number, toxicity
[4] = target: Voltage-gated potassium channel subunit beta-2 (Rattus norvegicus) (UniProt P62483); assay: KvBeta enzyme negative modulators, primary screen, biochemical, NADPH fluorescence (AID 622;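 active = fluorescence slope higher than the sample average by over 3 SD, cut at about -0.22 in these data, passing the limit was not always enough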;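 also: slope of raw intensity against log time taken from 70 to 1610 s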); details: recombinant KvBeta, 4-cyanobenzaldehyde reduction, at 10 µM, stronger effect = higher value
Chain of Voltage-gated potassium channel subunit beta-2 (Rattus norvegicus) (P62483 whole entry, looked up): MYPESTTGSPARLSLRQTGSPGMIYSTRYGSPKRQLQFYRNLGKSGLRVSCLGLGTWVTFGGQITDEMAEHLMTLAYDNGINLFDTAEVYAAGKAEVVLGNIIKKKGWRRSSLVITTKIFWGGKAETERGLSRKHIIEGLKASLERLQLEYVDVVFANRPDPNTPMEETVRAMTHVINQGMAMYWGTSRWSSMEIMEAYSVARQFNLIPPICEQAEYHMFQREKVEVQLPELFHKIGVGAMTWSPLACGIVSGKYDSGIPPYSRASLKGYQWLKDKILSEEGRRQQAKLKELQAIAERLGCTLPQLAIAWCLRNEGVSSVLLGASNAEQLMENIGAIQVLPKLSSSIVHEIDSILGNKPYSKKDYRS

[5] = target: Voltage-gated potassium channel subunit beta-2 (Rattus norvegicus) (UniProt P62483); assay: KvBeta positive modulators, primary screen, biochemical, NADPH fluorescence (AID 623;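 active = NADPH fluorescence slope more negative than the mean of all samples by about 3 SD, 99.7% confidence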;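 also: fluorescence intensity change per second fitted from 20 to 320 s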); details: Recombinant KvBeta, NADPH fluorescence decrease slope, 10 min; at 10 µM; stronger effect = lower value
[6] = target: Alpha-2C adrenergic receptor (Homo sapiens) (UniProt P18825); assay: modulators of alpha2C/GIRK thallium flux, primary screen, cell-based, HEK293 alpha2C/GIRK1/2 (AID 624;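 active = fluorescence slope after compound addition differing from the mean of all screened samples at 99.7% confidence, in either direction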;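 also: slope of fluorescence ratio to pre-addition baseline per second over 15 to 24 s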); details: thallium flux BTC fluorescence, at 10 µM, actives lie on both sides
Chain of Alpha-2C adrenergic receptor (Homo sapiens) (P18825 whole entry, looked up): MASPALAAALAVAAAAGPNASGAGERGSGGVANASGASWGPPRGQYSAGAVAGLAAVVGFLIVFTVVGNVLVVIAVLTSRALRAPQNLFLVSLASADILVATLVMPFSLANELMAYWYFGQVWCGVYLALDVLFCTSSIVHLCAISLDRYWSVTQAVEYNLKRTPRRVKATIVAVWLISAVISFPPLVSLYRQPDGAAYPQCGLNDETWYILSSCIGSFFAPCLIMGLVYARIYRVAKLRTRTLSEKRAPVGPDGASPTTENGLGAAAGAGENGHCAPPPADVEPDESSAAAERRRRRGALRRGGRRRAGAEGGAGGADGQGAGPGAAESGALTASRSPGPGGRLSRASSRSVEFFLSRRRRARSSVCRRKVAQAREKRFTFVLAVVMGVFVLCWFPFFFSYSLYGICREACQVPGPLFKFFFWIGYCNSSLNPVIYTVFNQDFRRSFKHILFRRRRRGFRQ

[7] = inhibitors of Sendai virus-induced IRF3 signaling, primary screen, TLR/RLR signaling modifier project, cell-based, Sendai virus stimulus, luciferase, 10K MLSCN set (AID 602276;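 active = inhibition at or above 50% at 10 µM; inactive = inhibition below 50%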;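 also: firefly luciferase from ISG56 promoter only with Renilla not read in this screen; 0% = Sendai virus plus DMSO and 100% = medium plus DMSO without virus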); details: HEK293 RL24 IRF3 luciferase reporter, at 10 µM, stronger effect = higher value
[8] = inhibitors of poly I:C-induced TLR3 signaling, primary screen, cell-based, poly I:C stimulus, luciferase, 10K MLSCN set (AID 602277;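 active = inhibition of the reporter signal at or above 50%; inactive = inhibition below 50%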); details: HEK293-TLR3 RL24 IRF3 luciferase reporter, at 10 µM, stronger effect = higher value

SMILES | cell count [1] | inhibition [1] | inhibition of aggregation [2] | nuclei count [2] | inhibition [3] | nuclei count [3] | fluorescence slope [4] | NADPH fluorescence slope [5] | slope [6] | inhibition [7] | inhibition [8]
Cc1cc(C(=O)NCc2ccc(S(N)(=O)=O)cc2)cs1 | 321 | 4.7% (inactive) | -10.8% (inactive) | 108% | 9.5% (inactive) | 91.3% | -0.63 (inactive) | -2.4e-05 (inactive) | 0.00394 (inactive) | 13.4% (inactive) | 10.9% (inactive)
Cc1ccc(-n2ncc3c(=O)n(CC(=O)NCc4ccco4)cnc32)cc1 | 473 | -7% (inactive) | 9.4% (inactive) | 110% | -72.1% (inactive) | 108% | -0.485 (inactive) | -0.000156 (inactive) | 0.00543 (inactive) | 21.7% (inactive) | 20.3% (inactive)
COc1ccccc1N1CCN(C(=O)c2ccc(S(=O)(=O)N3CCCCCC3)cc2)CC1 | 604 | -13% (inactive) | -9.1% (inactive) | 89.6% | -59.2% (inactive) | 89.3% | -0.606 (inactive) | -2.1e-05 (inactive) | 0.0031 (inactive) | -1.31% (inactive) | -1.9% (inactive)
COCCCN1C(=O)C(=O)/C(=C(/O)c2ccc(OCC(C)C)cc2C)C1c1cccnc1 (stereo not drawn) | 299 | -2.4% (inactive) | -8.7% (inactive) | 109% | -28.7% (inactive) | 110% | -0.463 (inactive) | 5.8e-06 (inactive) | 0.00417 (inactive) | 7.86% (inactive) | 23.2% (inactive)
CCCN(CC1CC1)C(=O)Nc1ccccc1C | 693 | -11.6% (inactive) | 9.8% (inactive) | 101% | -32.9% (inactive) | 103% | -0.529 (inactive) | 3.7e-05 (inactive) | 0.00657 (inactive) | -4.1% (inactive) | -19% (inactive)
O=C(CSc1nnc(-c2ccncc2)o1)Oc1ccccc1 | 662 | -2.6% (inactive) | -12.9% (inactive) | 109% | -84.7% (inactive) | 109% | -0.39 (inactive) | -5.2e-05 (inactive) | 0.00449 (inactive) | 16.3% (inactive) | 13.7% (inactive)
CCc1nnc(NC(=O)C2CCCN2S(=O)(=O)c2ccc(C)cc2)s1 (stereo not drawn) | 445 | -8.4% (inactive) | 24.1% (inactive) | 60.3% | 25.4% (inactive) | 123% | -0.41 (inactive) | 1.6e-05 (inactive) | 0.00581 (inactive) | 2.82% (inactive) | 15.9% (inactive)
CC(=O)N(C(C)=O)c1ncc2c([nH]c3ccccc32)c1C#N | 320 | 2.1% (inactive) | -79% (inactive) | 2.8% | 0.9% (inactive) | 117% | -0.406 (inactive) | -2.2e-05 (inactive) | 0.00457 (inactive) | 11.7% (inactive) | 15.6% (inactive)
CN(C)c1ccnc(NCc2ccccc2)c1C#N | 286 | 2.1% (inactive) | 19% (inactive) | 72.9% | -62% (inactive) | 112% | -0.411 (inactive) | -3.6e-05 (inactive) | 0.00526 (inactive) | -8.5% (inactive) | -26.6% (inactive)
Cn1c(=O)c2c(nc(CN3CCOCC3)n2CC(O)CO)n(C)c1=O (stereo not drawn) | 474 | 44.4% (active) | 19.2% (inactive) | 103% | 10.6% (inactive) | 110% | -0.427 (inactive) | -2.2e-05 (inactive) | 0.00587 (inactive) | 14.2% (inactive) | 23.9% (inactive)
CN(C)c1ccc(-c2nn3c(-c4ccc(Cl)cc4Cl)nnc3s2)cc1 | 321 | 2.6% (inactive) | -10.5% (inactive) | 98.2% | 42.5% (inactive) | 96.6% | -0.552 (inactive) | -3.3e-05 (inactive) | 0.00528 (inactive) | -25.6% (inactive) | 55.1% (active)
COc1ccccc1CNC(=O)Nc1cccs1 | 546 | -6.3% (inactive) | 9.4% (inactive) | 118% | -30.8% (inactive) | 123% | -0.45 (inactive) | 8.3e-06 (inactive) | 0.0111 (inactive) | -0.521% (inactive) | -0.402% (inactive)
Cc1nc(NC(=O)c2ccccc2)sc1-c1csc(NCc2ccco2)n1 | 301 | -2.4% (inactive) | 0% (inactive) | 121% | -13% (inactive) | 113% | -0.185 (inactive) | -1.9e-05 (inactive) | 0.0038 (inactive) | 5.26% (inactive) | -13.8% (inactive)
O=C(O)C1CC=CCC1C(=O)Nc1ccc(S(=O)(=O)N2CCCc3ccccc32)cc1 (stereo not drawn) | 335 | -7.5% (inactive) | -17.2% (inactive) | 92.3% | -43.1% (inactive) | 126% | -0.599 (inactive) | -3.1e-05 (inactive) | 0.00437 (inactive) | 46% (inactive) | -62.7% (inactive)
CCN(CC)CCCNc1oc(-c2cccc(Cl)c2)nc1C#N | 729 | -11.9% (inactive) | -13.5% (inactive) | 98.2% | -37.9% (inactive) | 112% | -0.0368 (active) | -1.1e-05 (inactive) | 0.00338 (inactive) | 8.46% (inactive) | 27.9% (inactive)
CCOC(=O)c1nnc(-c2ccccc2)o1 | 620 | 2.2% (inactive) | -2.9% (inactive) | 114% | -14.5% (inactive) | 89.7% | -0.592 (inactive) | -3.3e-05 (inactive) | 0.00603 (inactive) | 17.6% (inactive) | -1.89% (inactive)
CCOC(=O)C1CCN(Cc2ccc(F)c(Br)c2)CC1 | 313 | 3.4% (inactive) | -23.7% (inactive) | 110% | -156% (inactive) | 140% | -0.414 (inactive) | 2e-06 (inactive) | 0.00431 (inactive) | 9.36% (inactive) | 20.4% (inactive)
CC(C)N(C(=O)CSc1nnc(-c2cc3ccccc3cc2O)n1Cc1ccco1)C(C)C | 836 | 6.2% (inactive) | -6.1% (inactive) | 107% | 4.9% (inactive) | 102% | -0.47 (inactive) | -2.4e-05 (inactive) | 0.00627 (inactive) | -4.55% (inactive) | 7.55% (inactive)
Cc1nnc(SCc2nc3ccccc3s2)n1-c1ccccc1 | 394 | -1% (inactive) | -14.1% (inactive) | 83.9% | -324% (inactive) | 153% | -0.317 (inactive) | 7.5e-06 (inactive) | 0.005 (inactive) | 13.8% (inactive) | -17.5% (inactive)
Cc1ccc2oc(-c3ccccc3C(=O)O)cc(=O)c2c1 | 363 | 10.8% (inactive) | 2.4% (inactive) | 107% | -59.4% (inactive) | 125% | -0.627 (inactive) | -1.2e-05 (inactive) | 0.00399 (inactive) | 12.1% (inactive) | 5.36% (inactive)
CCSc1nnc(NC(=O)C2CCCN(S(=O)(=O)c3cnc[nH]3)C2)s1 (stereo not drawn) | 577 | -0.5% (inactive) | 10% (inactive) | 101% | -101% (inactive) | 125% | -0.537 (inactive) | -2.1e-05 (inactive) | 0.00708 (inactive) | 9.63% (inactive) | 21.5% (inactive)
CCCc1nnc(NC(=O)CCC(=O)N2CCN(CCOc3ccc(C)cc3)CC2)s1 | 480 | -5.6% (inactive) | -0.2% (inactive) | 89.5% | -2.3% (inactive) | 81.8% | -0.379 (inactive) | 6e-06 (inactive) | 0.0036 (inactive) | 0.418% (inactive) | 10.9% (inactive)
COc1cccc(NS(=O)(=O)c2ccc3[nH]cc(C(=O)NC4CC4)c(=O)c3c2)c1 | 305 | 4% (inactive) | -2.9% (inactive) | 113% | -42.4% (inactive) | 126% | -0.603 (inactive) | -7e-05 (inactive) | 0.00731 (inactive) | 13.8% (inactive) | 32.8% (inactive)
CC(C(=O)Nc1ccccc1-c1ccccc1)N1CCOCC1 (stereo not drawn) | 555 | -17.7% (inactive) | 5.4% (inactive) | 89.4% | -27.4% (inactive) | 127% | -0.527 (inactive) | -6.7e-05 (inactive) | 0.00481 (inactive) | 3.12% (inactive) | 86.4% (active)
COc1ccc(C(=O)CSc2nnc(C3CCCCC3)n2N)c(OC)c1 | 419 | -11.9% (inactive) | 24.4% (inactive) | 97.2% | 99.1% (active) | 89.1% | -0.612 (inactive) | -2e-05 (inactive) | 0.00551 (inactive) | 10.3% (inactive) | 11.5% (inactive)
O=S(=O)(NC1CCCC1)c1ccccc1Cl | 739 | -7.3% (inactive) | -2.5% (inactive) | 111% | -21.2% (inactive) | 116% | -0.455 (inactive) | -3.7e-05 (inactive) | 0.00495 (inactive) | 7.42% (inactive) | 15.4% (inactive)
CC(C)CNC(=O)C1CC(=O)OC12CCCCC2 (stereo not drawn) | 661 | -32.6% (inactive) | 4.3% (inactive) | 96.4% | -18.4% (inactive) | 107% | -0.594 (inactive) | -6.1e-05 (inactive) | 0.00558 (inactive) | 12.4% (inactive) | 19.6% (inactive)
O=C(CSc1nccn1-c1cccc(Cl)c1)NC1CCCC1 | 256 | -9.5% (inactive) | -1.4% (inactive) | 95.8% | 39.3% (inactive) | 95.5% | -0.618 (inactive) | 3e-05 (inactive) | 0.00565 (inactive) | 14.4% (inactive) | 29.2% (inactive)
